Bioassay records from PubChem BioAssay.
Rows were chosen to be rich in hits. Some 1.3% of all compounds tested hit in one or more screens of this group.
NR5A2 inv ag: suppresses constitutive activity of human LRH-1. AID 602396. inhibition, % at 3.6 µM. 360,000 compounds, 0.13% hits. HEK293T StAR-luciferase reporter, LRH-1 transfected, 24 h;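 active means inhibition above the mean inhibition of all tested compounds plus 3 SD, cut at about 73% in these data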
Target sequence (O00482 whole entry, looked up): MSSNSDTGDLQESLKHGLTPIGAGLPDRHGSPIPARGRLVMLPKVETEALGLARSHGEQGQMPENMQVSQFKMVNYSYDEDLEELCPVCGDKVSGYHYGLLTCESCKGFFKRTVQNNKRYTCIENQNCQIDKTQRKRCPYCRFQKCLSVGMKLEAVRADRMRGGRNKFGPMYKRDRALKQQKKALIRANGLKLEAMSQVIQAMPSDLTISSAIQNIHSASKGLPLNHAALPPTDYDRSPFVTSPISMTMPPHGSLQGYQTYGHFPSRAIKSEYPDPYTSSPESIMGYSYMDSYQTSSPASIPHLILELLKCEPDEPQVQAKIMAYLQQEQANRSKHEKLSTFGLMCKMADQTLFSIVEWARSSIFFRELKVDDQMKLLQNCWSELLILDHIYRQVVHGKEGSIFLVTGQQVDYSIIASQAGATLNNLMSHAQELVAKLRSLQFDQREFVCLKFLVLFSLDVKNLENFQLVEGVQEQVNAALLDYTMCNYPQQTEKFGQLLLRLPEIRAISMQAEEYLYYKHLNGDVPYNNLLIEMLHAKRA
NCOA2 inhibitor: inhibits human steroid receptor coactivator 2; Q15596; HEK293 GAL4-SRC2 luciferase reporter, luminescence; inhibition, % at 9 µM; 370,000 compounds, 0.17% hits; AID 651957;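 active means inhibition above the mean inhibition of all tested compounds plus 3 SD, set per campaign, cut at about 52% in these data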
NCOA3 inh: inhibitors of human steroid receptor coactivator 3 (SRC3); Q9Y6Q9; HEK293 GAL4-SRC3 luciferase reporter, luminescence; inhibition, % at 3.6 µM; 360,000 compounds, 0.17% hits;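 active means inhibition above a per-campaign cutoff, the mean of all compounds plus 3 SD, cut at about 60% in these data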;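 further: higher means less SRC3-driven luciferase light from the GAL4 reporter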
COUP-TFII inh: NR2F2 (human) inhibition, primary screen | P24468 | HEK293T NGFI-A luciferase reporter, luminescence | inhibition, % at 8.6 µM | 370,000 compounds, 0.7% hits;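 active means inhibition above a per-plate cutoff, mean inhibition of test wells between control levels plus 3 SD, cut at about 38% in these data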;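 further: cells cotransfected with COUP-TFII expression vector driving the NGFI-A reporter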
Gli-Sufu block: blocks Gli-Sufu signaling in a luciferase reporter | Sufu-KO-LIGHT fibroblasts, Gli luciferase reporter luminescence | inhibition, % at 5 µM | 340,000 compounds, 0.74% hits | AID 588413;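 active means inhibition above about 55%, limit read from the data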
SRC1 inh: inhibits human SRC1 coactivator; Q15788; HEK293 GAL4-SRC1 luciferase reporter, luminescence; inhibition, % at 3.6 µM; 360,000 compounds, 0.12% hits; AID 588354;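 active means inhibition above the campaign mean plus 3 SD, with each screening campaign given its own cutoff, cut at about 60% in these data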
Gli antag conf: Gli-SUFU antagonism confirmation, single concentration; AID 602428; shares compounds with Gli-Sufu block; 2,500 compounds, 40% hits; Sufu-KO-LIGHT cells, Gli luciferase reporter, luminescence; inhibition, % at 5 µM;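 active means mean inhibition at 5 µM reaching about 45%, limit read from the data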
Gli cytotox: cytotoxicity counter-screen for Gli-SUFU antagonists. shares compounds with Gli-Sufu block. Sufu-KO-LIGHT cells cytotoxicity, ATP luminescence. cytotoxicity, % at 5 µM. 2,500 compounds, 32% hits. AID 651994;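 active means mean cytotoxicity at 5 µM above about 25%, limit read from the data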;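 further: cells exposed to compound overnight for roughly 16 to 18 hours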
Wnt3a cs: counter-screen for Gli-SUFU antagonists: Wnt3a reporter inhibition | shares compounds with Gli-Sufu block | Wnt-LIGHT cells, Wnt3a-driven luciferase reporter, luminescence | inhibition, % at 6.25 µM | 2,500 compounds, 20% hits | AID 651995;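 active means mean inhibition above about 25%, limit read from the data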
Large screens that a line does not name were inactive (follow-up assays come after a bar, where shown).

COc1ccc(C2(c3ccc(OC(C)=O)cc3OC(C)=O)CC(c3ccccc3)NC(=S)N2)cc1 (stereo unspecified)	Gli-Sufu block 62 | Gli antag conf inactive | Gli cytotox inactive | Wnt3a cs inactive
CC(C)n1c(-c2ccco2)csc1=Nc1cccnc1	none | Gli antag conf 51 | Gli cytotox 25 | Wnt3a cs inactive
COc1ccc(N=C2SCC(=O)N2CCc2ccc(OC)c(OC)c2)cc1	none
Cc1ccc(C)[n+](CC(=O)c2ccc(-c3ccccc3)cc2)c1	Gli-Sufu block 56 | Gli antag conf inactive | Gli cytotox inactive | Wnt3a cs inactive
C[C@@H]1ON(C)[C@H]2C[C@H]3c4[nH]c5c(-c6cc(Cl)cc(Cl)c6)cccc5c4CCN3C(=O)[C@@H]12	none (no result: NR5A2 inv ag, NCOA3 inh, Gli-Sufu block, SRC1 inh)
COc1cccc2sc(=NC(=O)CS(=O)(=O)c3ccc(Cl)cc3)n(C)c12	Gli-Sufu block 73 | Gli antag conf 79 | Gli cytotox 29 | Wnt3a cs 40
Cc1cccc(N2CCN(S(=O)(=O)c3cc(-c4cc(C)no4)ccc3C)CC2C)c1 (stereo unspecified)	none
NS(=O)(=O)c1ccc(CCNCc2ccccc2OCc2ccc(Cl)cc2)cc1	none | Gli antag conf inactive | Gli cytotox inactive | Wnt3a cs inactive
CCOC(=O)N1CCN(C(=O)c2ccc(CSc3ccc(Cl)cc3)cc2)CC1	Gli-Sufu block 58.0 | Gli antag conf 47.8 | Gli cytotox inactive | Wnt3a cs inactive
CCn1c(=NC(=O)CS(=O)(=O)c2ccc(C)cc2)sc2cccc(OC)c21	Gli-Sufu block 68 | Gli antag conf 61 | Gli cytotox inactive | Wnt3a cs 37
O=S(=O)(Nc1nc2ccccc2nc1Nc1ccc2c(c1)OCO2)c1ccc(F)cc1	Gli-Sufu block 58 | Gli antag conf 58 | Gli cytotox inactive | Wnt3a cs 51
CN1CCN(c2ccc3c(c2)Oc2ccccc2CN(Cc2cn(Cc4cccc(C(F)(F)F)c4)nn2)S3(=O)=O)CC1	none (no result: NR5A2 inv ag, NCOA3 inh, Gli-Sufu block, SRC1 inh)
COc1ccc(F)cc1-c1cc(C(C)=O)c2n(c1=O)CCC2	none (no result: NR5A2 inv ag, NCOA3 inh, Gli-Sufu block, SRC1 inh)
O=C(OC12CCCN(C1)/C(=C/c1ccc(Cl)cc1)C2)c1ccc(F)cc1 (stereo unspecified)	none (no result: NR5A2 inv ag, NCOA3 inh, Gli-Sufu block, SRC1 inh)
COc1ccc(N2CCn3c2nc2c3c(=O)n(CCCc3ccccc3)c(=O)n2C)c(OC)c1	none | Gli antag conf 55 | Gli cytotox 35 | Wnt3a cs inactive
COc1ccc(OC)c(-c2nnc3n2N=C(c2ccc(OC(F)F)c(OCC4CC4)c2)CS3)c1	none
COc1ccc(NC(=O)CN(C)C(=O)c2ccccc2OCC(=O)Nc2cccc(C(F)(F)F)c2)cc1	none
Cc1ccc(C(=O)COC(=O)c2cc(Cl)nc3ccccc23)cc1	none
CCCc1nnc(NC(=O)CCC(=O)NCc2ccccc2Cl)s1	Gli-Sufu block 55 | Gli antag conf inactive | Gli cytotox inactive | Wnt3a cs inactive
Cc1ccc(C)c(-c2nnc(NC(=O)c3ccco3)o2)c1	none
CCc1ccc(C2=NN(CCC(=O)NC(C)c3ccc4c(c3)OCCO4)C(=O)CC2)cc1 (stereo unspecified)	none
COc1cc(NC(=O)CNC(c2ccccc2)c2ccccc2)cc(OC)c1OC	none
O=C(c1ccccc1)c1ccc(OCC(O)CN2CCCCC2)cc1 (stereo unspecified)	none
COc1cccc2sc(=NC(=O)CS(=O)(=O)c3ccc(F)cc3)n(C)c12	Gli-Sufu block 61 | Gli antag conf 53 | Gli cytotox 29 | Wnt3a cs inactive
COc1ccc(S(=O)(=O)N2CCOCC2)cc1NC(=O)CCNC(=O)c1ccc(Cl)cc1	none
Clc1ccc(SCc2cc(-c3ccccc3)on2)cc1	none
O=C(N/N=C/c1cc(Cl)ccc1O)C(=O)Nc1ccccc1OC(F)(F)C(F)F	NCOA3 inh 68, Gli-Sufu block 55 | Gli antag conf 64 | Gli cytotox 46 | Wnt3a cs 64
COc1ccc(OC)c(NC(=O)COC(=O)c2ccc(-n3cnnn3)cc2)c1	Gli-Sufu block 69 | Gli antag conf inactive | Gli cytotox inactive | Wnt3a cs inactive
C[C@H]1[C@@H](OC(=O)NCCc2c[nH]c3ccccc23)CC[C@@]23CCCN2C(=O)CCC[C@@H]13	none (no result: NR5A2 inv ag, NCOA2 inhibitor, NCOA3 inh, Gli-Sufu block, SRC1 inh)
O=C(Nc1ccc(C(F)(F)F)cc1)C1CCN(S(=O)(=O)c2ccc(N3CCCC3=O)cc2)CC1	Gli-Sufu block 77 | Gli antag conf 79 | Gli cytotox inactive | Wnt3a cs inactive
COC(=O)Cn1cccc1C(=O)c1ccccc1	none
CCOc1ccc(-c2cc(CCCC(=O)NCCc3ccc(OC)c(OC)c3OC)no2)cc1	none
O=C(OC(c1ccccc1)c1nccc2ccccc12)c1cccc([N+](=O)[O-])c1 (stereo unspecified)	none
Cc1cc(C)c(NC(=O)CNC(=O)COC(=O)C2=COCCO2)c(C)c1	none | Gli antag conf inactive | Gli cytotox inactive | Wnt3a cs inactive
CCOC(=O)c1c(C)[nH]c(C(=O)Cn2nnc(-c3ccc(Cl)cc3)n2)c1C	Gli-Sufu block 56 | Gli antag conf inactive | Gli cytotox inactive | Wnt3a cs inactive
COc1ccc(N(C(=O)Cc2cccs2)C(C(=O)NC2CCCC2)c2ccncc2)cc1 (stereo unspecified)	none
CCOC(=O)N1C(=O)C[C@](Sc2ccc(OC)cc2)(C(=O)N2CCN(C(C)=O)CC2)[C@H]1c1ccc(OC)cc1	none (no result: NR5A2 inv ag, NCOA3 inh, Gli-Sufu block, SRC1 inh)
Cc1ccc(S(=O)(=O)NCC2CN(S(=O)(=O)c3ccc(C)cc3)c3ccccc3C(=O)N2c2ccc(F)cc2)cc1 (stereo unspecified)	none (no result: NR5A2 inv ag, NCOA2 inhibitor, NCOA3 inh, Gli-Sufu block, SRC1 inh)
O=C(c1ccc(-c2ccccc2)cc1)C1CCCN(Cc2ccncc2)C1 (stereo unspecified)	none | Gli antag conf inactive | Gli cytotox inactive | Wnt3a cs inactive
CC1(C)CC(=O)c2c(O)cc(OCc3ccc(Br)cc3)cc2O1	Gli-Sufu block 96 | Gli antag conf inactive | Gli cytotox inactive | Wnt3a cs inactive
CCCCCCN1CCS(=O)(=O)N(Cc2ccc(C)cc2)C(C(=O)OC)C1 (stereo unspecified)	none (no result: NR5A2 inv ag, NCOA3 inh, Gli-Sufu block, SRC1 inh)
O=C(N=C1N(Cc2ccccc2)C[C@]2(C=C3CCCCC3n3c(=O)n(-c4ccccc4)c(=O)n32)N1C(=O)OCc1ccccc1)c1ccccc1 (stereo partly specified)	none (no result: NR5A2 inv ag, NCOA3 inh, Gli-Sufu block, SRC1 inh)
COc1cc(Nc2c3ccccc3nc3ccccc23)cc(OC)c1OC	Gli-Sufu block 61 | Gli antag conf inactive | Gli cytotox inactive | Wnt3a cs inactive
CCc1ccc2c(CN3CCN(S(=O)(=O)c4ccccc4F)CC3)cc(=O)oc2c1	Gli-Sufu block 56 | Gli antag conf inactive | Gli cytotox inactive | Wnt3a cs inactive
COC(=O)C1CN(C2CCCC2)CCS(=O)(=O)N1Cc1cn(Cc2ccc(Cl)cc2)nn1 (stereo unspecified)	none (no result: NR5A2 inv ag, NCOA3 inh, Gli-Sufu block, SRC1 inh)
